Assay outcomes deposited in PubChem BioAssay by National Center for Advancing Translational Sciences (NCATS).
In the library only some 21% were active in any assay of this set; here they are far more common.
Pf growth 48h: P. falciparum growth inhibition at 48 hours (one generation) | P. falciparum luciferase growth in erythrocytes, 48 h | Potency, µM (highest dose often 28.7 µM), most hits filed as inhibitors | hit rate 5.9% among 310,000
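Cell-based growth assay: transgenic P. falciparum expressing firefly luciferase, cultured in red cells within RPMI 1640 containing 0.5% w/v Albumax, 24 mM bicarbonate and gentamycin. A drop in luciferase activity indicates inhibition.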
Cycloheximide cs: counter-screen hit for Shiga toxin inhibitors, cycloheximide; cell reporter, cycloheximide protein synthesis inhibition counterscreen; hit rate 12% among 300,000; max response, %; in the data active = max response mostly above about 13%, no sharp cut-off; inactive = mostly below about 14%; also: read at 38.3 µM for the half of the compounds with a filed dose
Giardia FBPA inh: inhibitors of Giardia lamblia fructose-1,6-bisphosphate aldolase. A8B2U2. hit rate 0.71% among 290,000. Potency, µM (highest dose often 59.6 µM), usual class: inhibitors. purified Giardia FBPA; also: nearly all actives have a fitted effect of over 55% in size
Target sequence (A8B2U2 whole entry, looked up): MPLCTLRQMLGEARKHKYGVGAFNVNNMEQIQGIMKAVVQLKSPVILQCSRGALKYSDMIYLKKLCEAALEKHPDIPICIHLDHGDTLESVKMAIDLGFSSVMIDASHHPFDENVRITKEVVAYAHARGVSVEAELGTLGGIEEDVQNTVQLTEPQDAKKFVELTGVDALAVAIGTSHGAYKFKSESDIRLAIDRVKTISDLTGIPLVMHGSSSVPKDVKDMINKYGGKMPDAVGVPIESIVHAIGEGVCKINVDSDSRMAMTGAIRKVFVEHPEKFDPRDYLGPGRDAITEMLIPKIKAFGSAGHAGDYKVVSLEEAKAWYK
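40 nM FBPA preincubated 10 min at RT with compound (up to 57.5 uM final), then substrate plus GAPDH/TPI/NAD/arsenate coupling and diaphorase/resazurin added. Fluorescence read after 20 min at RT, 525/598 nm.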
Pf growth 96h: P. falciparum growth inhibition at 96 hours | Potency, µM (highest dose often 28.7 µM), hits mostly inhibitors | hit rate 6.9% among 320,000 | P. falciparum luciferase reporter growth, 96 h
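P. falciparum expressing integrated firefly luciferase grown in erythrocytes (2% hematocrit, 0.05% parasitemia final) with compounds for 96 hours at 37 C, 5% CO2. Growth inhibition read as loss of luminescence after adding luciferase detection reagent.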
Shiga inhibitor: inhibitors of Shiga toxin in Vero cells; Vero cells, Shiga toxin protein synthesis inhibition reporter; inhibition, % at 38.7 µM; hit rate 9.2% among 290,000; AID 2315; in the data active = inhibition mostly above about 28%, no sharp cut-off; inactive = mostly below about 43%
NS1 function inh: inhibitors of influenza NS1 protein function; Potency, µM (series often up to 46.1 µM); hit rate 0.4% among 270,000; calls by dose curve; also: actives are rising curves; nearly all actives have a fitted effect of over 50% in size
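In this qHTS, NS1 from influenza A is expressed in budding yeast, where it slows growth. Cells are switched from glucose to 2% galactose medium (pH 6.0, -URA), treated with compound, and growth recovery is read at OD600.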
Hits are given with their value; - = inactive; ? = inconclusive; . = no result shown; + = active, no number; [ ] = another dose, or the depositor's remark. Unless noted, calls follow the shape of the dose curve; as a rule, active = well fitted curve in the direction sought with a large enough effect; inconclusive = small, poorly fitted or top-dose-only effect, or another doubt; inactive = no such curve, though single readings can be large; an effect the other way counts as inactive or inconclusive.

SMILES | Pf growth 48h | Cycloheximide cs | Giardia FBPA inh | Pf growth 96h | Shiga inhibitor | NS1 function inh
CSc1ccccc1NC(=O)Cn1nc([N+](=O)[O-])cc1C | - | - | - | 0.19µM | - | .
Cc1cc(C)n(-c2ccccc2[N+](=O)[O-])n1 | - | - | - | - | - | -
NC(=O)c1ccc(NC(=O)Cc2cccs2)cc1 | - | - | - | ? | - | ?
COc1ccc(N=Nc2cc(-c3ccccc3)ccc2O)cc1 | - | - | - | - | - | -
Cc1ccc(-c2cc(C(=O)Nc3ccncc3)c3ccccc3n2)cc1 | 1.7µM | . | . | 1.5µM | . | .
O=C(Nc1ccc2c(c1)OCCO2)c1cccc(Br)c1 | - | 38 | - | - | 43 | -
Cc1cc(/C=N/NC(N)=S)c(O)c(/C=N/NC(N)=S)c1 | 0.47µM | - | - | 12µM | - | -
CCCc1nnc(NC(=O)CCC(=O)N2CCC(Cc3ccccc3)CC2)s1 | - | - | . | ? | - | -
CCN(CC)CCCNC(=O)c1c(O)c2ccccc2n(Cc2ccccc2)c1=O | 9.3µM | - | - | - | - | -
O=S(=O)(c1ccccc1)N1CCN=C1SCc1cccc(Cl)c1 | ? | - | ? | 12µM | - | -
O=C(NC1CCCC1)c1ccc(CS(=O)(=O)Cc2ccccc2F)o1 | - | - | . | ? | - | -
CC1CCN(Cc2ccc(NC(=O)C3CCN(c4nnc(-n5cccc5)s4)CC3)cc2)CC1 | 7.38µM | - | - | - | - | -
Cc1ccc(SCc2c(C#N)c3ccccc3n2C)cc1 | - | - | - | ? | - | -
COc1ccc(C2N(C(=O)C(F)(F)F)C(C)CN2S(=O)(=O)c2ccc(C)cc2)cc1 (centres undefined) | - | - | . | - | - | -
CCCCOc1ccc(S(=O)(=O)NCc2csc(C)n2)cc1 | - | - | - | 10µM | - | -
COc1cccc2c1OC1(C)CC2NC(=O)N1c1cccc(C(=O)Nc2ccc3c(c2)OCCO3)c1 (centres undefined) | - | 33 | - | ? | 93 | -
CCOC(=O)c1c(S(=O)(=O)N2CCCC(C(=O)Nc3cccc(C)n3)C2)c(C)n(C)c1C (centres undefined) | ? | - | . | ? | - | -
Cc1nnc2n(-c3ccc(Cl)cc3)c(=O)c3c4c(sc3n12)CN(C)CC4 | - | - | - | . | - | -
CCn1c(NC(C)=O)c(-c2ccccc2Cl)c(=O)c2ccccc21 | - | - | - | - | - | -
NN1C(=O)/C(=C\c2ccco2)SC1=S | - | - | 6.29µM | - | - | -
CCOc1ccccc1Nc1nnc(SCC(=O)Nc2cccc(S(=O)(=O)NC3=NCCCCC3)c2)s1 | ? | - | - | 9.28µM | - | ?
Cc1cc(C)c(OCC(=O)OC(C)C(=O)NC2CC2)c(C)c1 (centres undefined) | - | - | . | - | - | -
Cc1ccsc1C(=O)NCCC(c1ccccc1)c1ccccc1 | ? | - | - | ? | - | -
CC1(C)CC(=O)c2c(O)cc(OCC(=O)Nc3ccc(CCO)cc3)cc2O1 | - | 15.5 | - | ? | - | -
Brc1ccccc1OCCCCn1cnc2ccccc21 | - | 26 | - | ? | 42 | -
SMILES | Pf growth 48h | Cycloheximide cs | Giardia FBPA inh | Pf growth 96h | Shiga inhibitor | NS1 function inh
Cc1cc(Cl)ccc1Nc1sc(C(=O)c2cc3cc(Cl)ccc3o2)c(N)c1C#N | . | . | . | . | . | -
O=C(c1cccc(Cl)c1)C1CCCN(Cc2ccc(N3CCNC3=O)cc2)C1 (centres undefined) | ? | - | - | 9.28µM | - | -
Cc1cccc(NC(=O)CSc2nc3ccccc3nc2N2CC(C)OC(C)C2)c1 (centres undefined) | ? | 11.4 | - | 9.28µM | - | -
CCOC(=O)C1=C(C)N(C)C(=S)NC1c1c(OCC)ccc2ccccc12 (centres undefined) | ? | - | - | ? | - | -
C/C1=C\CCC2C(/C=C(\C)CC1)OC(=O)C2CN1CCCCC1 (centres undefined) | ? | - | - | ? | - | -
Cc1ccc(N2C(=O)c3ccc(N)cc3C2=O)cc1C | - | 30.8 | - | - | 118.7 | -
COc1ccc(S(=O)(=O)N2CCCCC2)cc1NC(=O)c1c(F)cccc1Cl | 8.3µM | . | . | 2.9µM | . | .
COC(=O)COc1ccc2c(c1)O/C(=C\c1ccco1)C2=O | - | 29 | - | - | 38 | -
COC(=O)NCN1C(=O)C2C3C=CC(C3)C2C1=O (centres undefined) | - | - | - | -[1.15 µM] | - | .
CCOC(=O)N1CCN(C(=O)c2ccc3c(c2)N(C)C(=O)/C(=C\c2ccc(OCC)c(OC)c2)S3)CC1 | 1.2µM | - | - | - | - | -
COc1cc(OC)c2c(-c3cccc(-c4ccc(N(C)C)cc4)c3)cc(=O)oc2c1 | . | 37 | - | . | + | .
COC(=O)[C@@H]1C[C@@]2(O)[C@H](O)[C@H](O)[C@H](O)C[C@H]2N1Cc1ccc(N2CCOCC2)cc1 | . | . | - | . | . | .
CC(=O)c1cccc(NCC(=O)N2CCN(S(=O)(=O)c3ccccc3)CC2)c1 | - | . | . | ? | . | .
O=C(c1ccc(S(=O)(=O)c2ccccc2Cl)c([N+](=O)[O-])c1)N1CCCCCC1 | ? | - | - | 13µM | - | -
CCCc1cc(C(=O)NNC(=S)NCC)c2ccccc2n1 | - | - | - | - | - | -
Cc1nn(-c2ccccc2)c(Cl)c1/C=N/Nc1ccc(Cl)c(C(=O)O)c1 | - | 87 | - | - | 98 | -
CC(C)CC1OCCC=CC1C (centres undefined) | . | . | -[12.9 µM] | . | . | .
COc1ccc(O[C@H]2C=C[C@@H](c3ccccc3)O[C@H]2COC(=O)N2CCCCC2)cc1 | . | . | -[12.9 µM] | . | . | .
Cc1ccsc1/C=C(/C#N)C(=O)NCc1ccccc1 | - | 12 | - | - | - | -
COc1ccc(OC)c(-c2nc(CN3CCN(C(=O)c4ccco4)CC3)c(C)o2)c1 | ? | - | . | ? | - | -
O=c1c2ccccc2nnn1CSc1ccc2c(c1)OCCO2 | - | 52 | - | - | 26 | -
Cc1ccc(N2CCC(N3CCN(C)C(CCO)C3)CC2)cc1 (centres undefined) | - | - | - | ? | - | -
Cc1ccc(N(CC(=O)NCc2ccccc2Cl)S(=O)(=O)c2cccs2)cc1 | ? | - | - | . | - | -
COc1ccc(-c2nc(-c3cccc(C(F)(F)F)c3)no2)cc1OC | . | - | - | ? | - | -
COc1ccc(-c2nnc3c4ccccc4c(C)nn23)cc1 | ? | 28 | - | - | - | -
O=C1C(Cl)=C(Nc2ccccc2O)C(=O)N1c1ccccc1 | ? | 44.5 | - | - | 66.6 | -
O=C(Nc1ccc(Cl)cc1)Nc1nnc(SCc2ccc(Cl)cc2)s1 | - | - | - | 5.22µM | - | -
O=C(CN(Cc1ccccc1Cl)C(=O)Cn1nnc(-c2cccs2)n1)NCC1CCCO1 (centres undefined) | - | - | - | 1.17µM | - | -
